HEK293 tox: kills HEK 293 cells; HEK 293 viability, ATP luminescence (CellTiter-Glo), 48-72 h; Potency, µM (doses to about 115 µM), for inactives: at the highest dose activity change, negative = cytotoxicity, actives largely listed as inhibitors; hit rate 6.6% among 94,000; AID 1345083; note: nearly all actives have a fitted effect of over 60% in size
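ATP-coupled CellTiter-Glo luminescence served as viability read-out, recorded 10 min after reagent addition at room temperature. HEK 293 cells, 250 cells/well, had been incubated with pintool-transferred compound for 48 or 72 hr at 37 degree Celsius.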
hNpr1 antagonist: human Npr1 receptor antagonism. P16066. HEK293 hNpr1 GloSensor cGMP, ANP-stimulated luminescence. Potency, µM (doses to about 46.3 µM), without a hit: at the highest dose activity change, negative = inhibition, usual class: inhibitors. hit rate 1.6% among 76,000. AID 1347048; calls by dose curve; note: nearly all actives have a fitted effect of over 60% in size
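HEK293 cells stably expressing human Npr1 and cGMP GloSensor pGS-40F, loaded 2 h with 2% GloSensor reagent, given compound 30 min at room temperature. Luminescence read before and 20 min after 0.1 nM hNppA.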
FLuc inh: blocks purified firefly luciferase enzyme activity. Potency, µM (titrated, usually from 115 µM), most hits filed as inhibitors. AID 1347043. purified P. pyralis luciferase, luminescence, biochemical. hit rate 2.5% among 76,000. P08659; note: nearly all actives have a fitted effect of over 65% in size
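Luminescence read by CCD imaging after purified firefly luciferase (10nM final) was added to substrate buffer holding 10uM D-luciferin and 10uM ATP, pH 7.5, pre-dosed with compound.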
NIH3T3 tox: cytotoxic compounds in NIH 3T3 cells; NIH 3T3 viability, CellTiter-Glo ATP luminescence, 48-72 h; Potency, µM (doses to about 96.7 µM), for inactives: at the top dose activity change, negative = cytotoxicity, usual class: inhibitors; hit rate 4.3% among 94,000; AID 1345082; note: nearly all actives have a fitted effect of over 55% in size
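Cells were seeded at 400 per well, treated with pin-transferred compound, and kept 48 or 72 hr at 37 °C before CellTiter-Glo addition and luminescence imaging of cellular ATP.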
GPT2 inhibitor: blocks human glutamate pyruvate transaminase 2 | hit rate 0.25% among 100,000 | Potency, µM (doses to about 57.7 µM), inactives show at the highest dose activity change, negative = inhibition, most hits filed as inhibitors | Recombinant GPT2, coupled pyruvate oxidase/HRP Amplex Red fluorescence; note: nearly all actives have a fitted effect of over 60% in size
Target sequence (Q8TD30 whole entry, looked up): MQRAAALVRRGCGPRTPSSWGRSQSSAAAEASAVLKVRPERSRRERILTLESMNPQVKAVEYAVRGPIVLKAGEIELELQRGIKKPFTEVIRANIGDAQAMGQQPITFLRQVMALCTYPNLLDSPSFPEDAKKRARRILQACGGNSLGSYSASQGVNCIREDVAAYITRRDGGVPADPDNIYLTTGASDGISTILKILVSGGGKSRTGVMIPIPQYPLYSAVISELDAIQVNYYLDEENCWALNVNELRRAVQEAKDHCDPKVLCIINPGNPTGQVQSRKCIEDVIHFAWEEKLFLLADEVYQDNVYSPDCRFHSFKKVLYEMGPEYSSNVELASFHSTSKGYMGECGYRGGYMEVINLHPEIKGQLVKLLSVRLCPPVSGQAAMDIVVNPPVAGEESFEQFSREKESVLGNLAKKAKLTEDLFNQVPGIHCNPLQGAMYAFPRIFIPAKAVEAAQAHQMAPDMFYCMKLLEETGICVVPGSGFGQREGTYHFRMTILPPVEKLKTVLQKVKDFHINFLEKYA
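Fluorescence of coupled pyruvate oxidase/HRP/Amplex Red system (50uM Amplex, 30 min, dark) reports pyruvate formed by GPT2. Enzyme reaction: 10ng/uL GPT2, 2mM L-alanine, 250uM a-KG, 30 min room temperature, pH 7.5; 50uM AOA control.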
* marks the source's active call; other numbers are inactive results; i = inactive; u = inconclusive; x = no result shown; [ ] = another dose, or the depositor's remark. This is a sample that favours compounds with a hit; in the whole collection about 10% have one here. Unless noted, calls come from the whole dose curve; as a rule, active = well fitted curve in the direction sought with a large enough effect; inconclusive = small, poorly fitted or top-dose-only effect, or another doubt; inactive = no such curve, though single readings can be large; an effect the other way counts as inactive or inconclusive. % is set by controls: 0 for no effect and ±100 for the full control effect; potency is the fitted concentration of half-maximal effect.

SMILES	HEK293 tox	hNpr1 antagonist	FLuc inh	NIH3T3 tox	GPT2 inhibitor
CC1(C)[C@H](Cc2cc(-c3ccc(F)cc3)on2)C[C@@H]1NCc1cccnc1	u	11.2µM*	u	u	-4.0%[88.5 µM]
CN(C)C(=O)Cc1c[nH]c2ncc(-c3cnn(C)c3)cc12	-22.9%[230 µM]	7.2%[70.6 µM]	i	u	u
COc1ccc(OC)c(S(=O)(=O)NCCc2ncc(C)n2C(C)C)c1	-2.5%	6.1%	i	-5.3%	1.6%
O=C(NC1CCCN(c2ccnc3ccnn23)C1)c1ccc(C(F)(F)F)cc1 (centres undefined)	28.2µM*	x	x	u	-9.3%
Fc1ccc(OC2CN(Cc3ccccc3)C2)c(F)c1	-7.4%[172 µM]	x	x	-6.1%[138 µM]	1.1%[88.5 µM]
O=C(c1ccc(Cl)cc1)N1CCC(C(=O)N2CCC(N3CCOC3=O)CC2)CC1	u	x	x	-35.0%	3.2%
CCc1noc(-c2ccn3c(CNC(=O)c4cc(C)cc(C)c4)nnc3c2)n1	i	2.8%	i	i	-11.4%
C=CCNC(=O)c1cnn2ncccc12	i	-4.7%[70.6 µM]	50.1µM*	-9.5%[174 µM]	3.8%[88.5 µM]
O=C(NCC1CC1)c1cccc(OC2CN(Cc3ccc(F)cc3F)C2)c1	u	-14.8%	i	u	i
O=C1CC2(CCN(Cc3ccccc3)CC2)Oc2cc(Cl)ccc21	u	-9.0%	u	u	i
Cc1noc(-c2ccccc2Cl)c1C(=O)NCCCc1ccccc1	44.7µM*	-0.1%	i	u	1.7%
O=C(C1CCCN1C(=O)c1ccccc1)N1CCCC(c2nc3ncccc3[nH]2)C1 (centres undefined)	2.6%	x	x	i	i
Cc1ccc(-c2cccc(CN3CCCC3C(=O)NCc3ccccc3Cl)c2)cc1Cl (centres undefined)	44.7µM*	x	x	u	x
Cc1ccc(NC(=O)N2CCCC(Cn3c(C4CC4)nc4cccnc43)C2)cc1 (centres undefined)	-11.7%	4.6%	i	u	4.6%
O=S(=O)(c1ccccc1)N1CCC(c2nc(CCOCC3CC3)no2)C1 (centres undefined)	i	-1.5%	i	u	1.1%
COc1ccc(C(=O)Nc2ccc(C(O)[C@H]3COCC(=O)N3CC(C)C)cc2)cc1 (some centres undefined)	u	-1.6%[70.6 µM]	25.1µM*	3.2%[174 µM]	-6.9%[88.5 µM]
COCC(=O)Nc1ccc(-c2noc([C@@H]3CCCN3Cc3cc4ccccc4o3)n2)cn1	70.8µM*	-3.3%[70.6 µM]	i	u	2.9%[88.5 µM]
O=C(NC1CC1)[C@@H]1C[C@H](Oc2ccccc2)CN1C(=O)CCC1CCCC1	1.2%	-8.5%	i	-28.4%	2.2%
Cc1ccc(OCc2nc(C3CN(C(=O)Cc4ccsc4)C3)no2)cc1	89.1µM*	-18.4%	i	u	-1.6%
COc1cc2c(cc1OC)CN(CCc1ccc(NC(=O)c3cccc4c(=O)c5cccc(OC)c5[nH]c34)cc1)CC2	x	x	x	x	2.2%
Cc1ccc(-c2cc3c(nc2-c2ccccc2)nc(C(=O)NCCN(C)C)n3C)cc1	39.8µM*	3.3%[70.6 µM]	i	11.2µM*	u
COC(=O)CC(NC(=O)Nc1cccn2nc(C)nc12)c1ccccc1 (centres undefined)	-10.9%	-9.1%	i	-11.4%	-0.7%
O=C(CCc1ccccc1)NCCC1CCN(C(=O)Nc2cc(F)cc(F)c2)CC1	u	3.4%	i	-22.6%	i
O=C(C1CCN(Cc2ccccc2-c2cccnc2)CC1)N1CCCC1	u	x	x	-22.8%[138 µM]	-4.6%[88.5 µM]
COc1cc(-c2onc(C)c2C(=O)NCCCSC)cc(OC)c1OC	i	-26.8%	i	5.0%	3.8%
SMILES	HEK293 tox	hNpr1 antagonist	FLuc inh	NIH3T3 tox	GPT2 inhibitor
O=C(NCc1ccccc1)c1ccccc1OC1CN(Cc2ccc(F)cc2)C1	u	-16.7%	i	31.6µM*	1.2%
O=C(NCc1nnc2ccc(-c3ccc(F)cc3)nn12)c1cccc(OC(F)(F)F)c1	u	4.9%	i	u	-4.7%
COC(=O)[C@@H]1Cc2c([nH]c3ccccc23)[C@H]2C[C@@H](N3CCOCC3)C[C@@H](c3ccc(OC(F)(F)F)cc3)N21	u	2.0%	i	44.7µM*	-29.1%
CN(Cc1ccccc1)C(=O)C[C@@H]1CCNC[C@@H]1Cc1cc(CN(C)c2ccccc2)on1	u	-15.4%	i	79.4µM*	u
CCCCc1cc(C[C@H]2CNCC[C@H]2CC(=O)NCCNC(C)=O)no1	i	7.4%[70.6 µM]	i	2.5%[174 µM]	-5.0%[88.5 µM]
Cc1nn2c(c1-c1ccccc1-c1ccccc1)N(C(=O)c1cccnc1)CCC2	-28.4%[172 µM]	-9.2%[70.6 µM]	i	u	-15.9%[88.5 µM]
O=C1c2cnc(-c3ccsc3)nc2OCCN1CC1CC1	u	-11.9%[70.6 µM]	u	-16.7%[138 µM]	u
CC(C)Cc1cnc(C2CCCN(C(=O)c3ccc(Cl)cc3)C2)[nH]1 (centres undefined)	u	x	x	u	-14.8%
COc1ccc(Nc2cnc3ccc(-c4ccc(F)cc4)nn23)cc1OC	u	-2.9%[70.6 µM]	u	u	3.7%[88.5 µM]
CO[C@H]1C[C@@H](O)C12CCN(C(=O)CCc1ccc(-c3cccs3)o1)CC2	25.1µM*	u	i	u	i
O=C(COc1ccccc1)NC[C@H]1Cn2c(-c3ccc(Cl)cc3)cnc2CO1	100µM*	-12.8%[70.6 µM]	i	u	4.9%[88.5 µM]
COc1ccc(-c2cn3c(n2)CO[C@@H](CNC(=O)CCC(=O)O)C3)cc1	i	7.6%[70.6 µM]	i	i	1.3%[88.5 µM]
COc1ccc(C(=O)N2CC(Oc3ccccc3-c3nc(-c4ccccc4)no3)C2)cc1	28.2µM*	-16.6%	u	31.6µM*	-16.8%
COc1ccc(C(=O)N2CCC(Cc3ccc(CCC(=O)N(C)C)cc3)CC2)cn1	u	x	x	u	-3.0%
COc1ccccc1CN1CCOc2cc([S+](=O)([O-])N(C)C)ccc2C1	89.1µM*	-6.6%[70.6 µM]	i	u	-7.1%[88.5 µM]
CCN(CC)C(=O)CCc1c(C)nn(-c2ccc(F)cc2)c1Oc1ccccc1C	u	-20.6%	i	39.8µM*	i
CN1CC(=O)N(C2CCNC2)Cc2c1ncnc2N1CCC(c2ccccc2)CC1 (centres undefined)	1.8%	x	x	3.0%	-4.9%
CC(C)c1noc(-c2cn(C3CCCN(C(=O)c4ccc(N(C)C)cc4)C3)nn2)n1 (centres undefined)	u	-16.6%	i	-18.0%	1.2%
Cc1cccc(-c2cccc(CN3CCC(NC(=O)C4CC4)CC3)c2)c1	u	x	x	u	i
CN(C)[S+](=O)([O-])c1ccc2c(c1)OCCN(Cc1cccc(F)c1F)C2	u	-1.9%[70.6 µM]	i	u	i
O=C(NC1CCN(c2nccc(Nc3ccccc3F)n2)CC1)c1ccc(F)cc1	u	x	x	35.5µM*	i
CCOC(=O)C1CCN(C(=O)c2ccc3nc(-c4ccnc(Cl)c4)oc3c2)CC1	100µM*	x	x	100µM*	i

Screening data as filed in PubChem BioAssay.
